# Experimental data published in PubChem BioAssay.
# A number with no mark means an inactive call.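 The calls were made as follows: active = fluorescence slope higher than the sample average by over 3 SD (cut at about -0.22 in these data, passing the limit was not always enough); inactive = the rest.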
# Target: Voltage-gated potassium channel subunit beta-2 (Rattus norvegicus) (UniProt P62483)
# Assay: KvBeta enzyme negative modulators, primary screen, biochemical, NADPH fluorescence (AID 622);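 also: slope of raw intensity against log time taken from 70 to 1610 s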
# Conditions: recombinant KvBeta, 4-cyanobenzaldehyde reduction, at 10 µM, stronger effect = higher value
# Voltage-gated potassium channel subunit beta-2 (Rattus norvegicus), sequence (P62483 whole entry, looked up): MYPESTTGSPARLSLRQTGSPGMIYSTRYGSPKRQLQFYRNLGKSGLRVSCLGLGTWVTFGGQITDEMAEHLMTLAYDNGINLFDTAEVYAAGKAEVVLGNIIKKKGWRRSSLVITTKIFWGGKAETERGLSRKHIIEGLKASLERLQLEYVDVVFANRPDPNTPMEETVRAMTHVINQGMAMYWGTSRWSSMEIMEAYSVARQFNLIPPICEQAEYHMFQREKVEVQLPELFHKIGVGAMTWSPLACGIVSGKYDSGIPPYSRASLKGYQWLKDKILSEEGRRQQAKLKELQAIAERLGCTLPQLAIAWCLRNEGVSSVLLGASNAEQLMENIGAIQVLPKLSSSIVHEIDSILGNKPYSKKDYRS
row,Structure (SMILES),fluorescence slope
1,Nc1ncc(P(=S)(N2CCOCC2)N2CCOCC2)s1,-0.461
2,CCCCc1nc(N2CCNCC2)c(C#N)c2c1CSC(C)(C)C2,-0.49
3,COc1ccc(C(=O)CC2C(=O)N(C)C(=O)N(C)C2=O)cc1,-0.453
4,CCc1nc(N2CCNCC2)c(C#N)c2c1CSC(C)(C)C2,-0.474
5,COC(=O)c1cncn1C(C)c1ccccc1 (stereo not drawn),-0.488
6,CCCN(CC#CCO)CCC,-0.448
7,OC1(c2ccc(F)cc2)CCNC1 (stereo not drawn),-0.468
8,COc1ccccc1-n1c(O)c(C=NCCCn2ccnc2)c(=O)[nH]c1=O,-0.426
9,COc1ccc(C2SCC(=O)Nc3c2c(=O)[nH]n3C2CCCCC2)cc1 (stereo not drawn),-0.479
10,CCCNS(=O)(=O)c1ccc(OCC(=O)N2CCN(Cc3ccccc3)CC2)cc1,-0.476
11,CCCCNC(=O)Nc1ccc(C(O)(C(=O)OCC)C(F)(F)F)cc1 (stereo not drawn),-0.432
12,CCOC(=O)c1cc(C)n(CCc2cnc[nH]2)c1C,-0.47
13,CC1CN=C(Nc2ccc(N(C)C)cc2)S1 (stereo not drawn),-0.464
14,NCC1(c2ccc3c(c2)OCCO3)CCCC1,-0.453
15,CCOC(=O)C1=C(C)OC(N)=C(C(=O)OCC)[C@@]12C(=O)N(CC(N)=O)c1ccccc12,-0.445
16,COC(=O)C(O)(c1ccc(NC(=O)c2ccco2)c(OC)c1)C(F)(F)F (stereo not drawn),-0.43
17,C=CCOC(=O)C1=C(C)OC(N)=C(C#N)[C@@]12C(=O)N(CC(N)=O)c1ccccc12,-0.441
18,C=CCOC(=O)C1=C(C)OC(N)=C(C#N)C12C(=O)N(CN1CCOCC1)c1ccccc12 (stereo not drawn),-0.515
19,O=C(CN1CCN(CCO)CC1)Nc1ccc(Cl)cc1C(=O)c1ccccc1,-0.465

row,Structure (SMILES),fluorescence slope
1,Cc1c(N=Cc2c(O)n(Cc3ccco3)c(=O)[nH]c2=O)c(=O)n(-c2ccccc2)n1C,-0.492
2,CN(C)CCOC(=O)c1cn(Cc2ccccc2)c2ccccc12,-0.507
3,COC(=O)CC1(Cc2ccccc2)C(=O)NC(=O)NC1=O,-0.579
4,COc1ccc2c(c1OC)C(=O)OC2c1c(O)n(C2CCCCC2)c(=O)[nH]c1=O (stereo not drawn),-0.379
5,Cn1c(O)c(C=NCCCNC2CCCCC2)c(=O)n(C)c1=O,-0.469
6,COc1ccc(C2SCC(=O)Nc3c2c(=O)[nH]n3C2CCCCCC2)cc1 (stereo not drawn),-0.478
7,CNC(=O)N(C)c1nnc(C(C)(C)C)s1,-0.502
8,CCCC12CN3CN(C1)CC(CCC)(C3)C2O (stereo not drawn),-0.474
9,Nc1c(C(=O)NCc2ccco2)c2nc3ccccc3nc2n1CCN1CCCCC1,-0.0963
10,OC(c1ccc(F)cc1)C(c1ccccc1)N1CCOCC1 (stereo not drawn),-0.427
11,COC(=O)C(c1ccccc1)N1CCCCCC1 (stereo not drawn),-0.406
12,CCn1c(O)c(C(=O)CC2NCCc3ccccc32)c(=O)n(CC)c1=S (stereo not drawn),-0.399
13,Nc1c(C(=O)NCc2ccco2)c2nc3ccccc3nc2n1Cc1ccc(F)cc1,-0.236
14,COc1ccc(CC[n+]2cc(/N=C(\C)[O-])on2)cc1OC,-0.574
15,CCCCNC(=O)Nc1ccc(C(O)(C(=O)OC)C(F)(F)F)cc1 (stereo not drawn),-0.482
16,CC1(C)NCCN2C(=O)CSC21 (stereo not drawn),-0.493
17,CC1(c2ccccc2)NCCN2C(=O)CSC21 (stereo not drawn),-0.477
18,CN1CCc2c(c(N3CCCCC3)nc3n[nH]c(N)c23)C1,-0.463
19,CC1(C)C(c2ccccc2)=NC(c2cccnc2)N1O (stereo not drawn),-0.495
